The structures appear in SMILES notation. Compounds without any hit were thinned out: in the full panel of roughly 79,000, 15% have a hit. Unmarked numbers belong to inactive results. Calls of active or inactive are those of the source. No stated cut-off is given here; in the data, active means growth inhibition above about 70%; inactive means the rest.

Experimental findings from PubChem BioAssay (NCI) are described below.

Assay [1] is described as follows: NCI Yeast Anticancer Drug Screen. Data for the rad50 strain (AID 155).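 Further: 0% = growth of vehicle-only cultures of the same strain.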 The settings on record: S. cerevisiae rad50 strain growth inhibition; at 50.0 µM; active compounds read high. The method, boiled down: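 A DNA repair-deficient yeast mutant serves as the test organism; compound-induced growth inhibition is calculated against vehicle-treated cells.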
The nature of assay [2]: NCI Yeast Anticancer Drug Screen. Data for the mec2-1 strain (AID 157). The conditions noted are these: S. cerevisiae mec2-1 strain, at 50.0 µM, active compounds read high. The method, boiled down:
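mec2-1 yeast strain, carrying an alteration in DNA damage repair or cell cycle control, was exposed to compounds; growth inhibition was measured relative to vehicle-treated controls.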

Assay [3] can be described thus: NCI Yeast Anticancer Drug Screen. Data for the sgs1 mgt1 strain (AID 161).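 Further: 0% = growth of cultures given vehicle only.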 The settings on record: S. cerevisiae sgs1 mgt1 strain, at 50.0 µM, active compounds read high. In outline: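 Yeast cells carrying a defined DNA-repair defect were exposed to test compounds. Growth inhibition was measured relative to vehicle-treated controls.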
A short description of assay [4]: NCI Yeast Anticancer Drug Screen. Data for the cln2 rad14 strain (AID 165).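 Further: 0% = growth equal to vehicle treated cultures.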 The settings on record: S. cerevisiae cln2 rad14 strain, at 50.0 µM, active compounds read high. The method, boiled down: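 Yeast carrying cln2 and rad14 alterations (cell cycle control and DNA damage repair) were exposed to compounds. Growth inhibition was measured against vehicle-treated controls.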

Assay [5] in a line: NCI Yeast Anticancer Drug Screen. Data for the bub3 strain (AID 167). The conditions noted are these: S. cerevisiae bub3 mutant strain, at 50.0 µM, active compounds read high. In outline: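 Inhibition values come from growth of compound-treated mutant yeast normalised to vehicle-treated controls.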
Assay [6] can be described thus: NCI Yeast Anticancer Drug Screen. Data for the mlh1 rad18 strain (AID 175). The settings on record: S. cerevisiae mlh1 rad18 strain growth inhibition; at 50.0 µM; active compounds read high. In outline:
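Growth inhibition of the yeast strain was measured after compound exposure and expressed relative to vehicle-treated controls. The strain carries defined defects in DNA damage repair.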

In the case of `CC(C)N1CCc2cc3c(cc2C1)OCO3`, the growth inhibition in assay [1] is 9.8%; in assay [2], 11.1%; in assay [3], 1.3%; in assay [4], 1.25%; in assay [5], -17.5%; in assay [6], 23%.
Turning to `CCOP(=O)(OCC)Oc1cc(C)c(Cl)c(C)c1`, the growth inhibition in assay [1] is 10.2%; in assay [2] it was -16.7%; in assay [3], 4.15%; in assay [4] it was 18.4%; in assay [5] it was 16.9%; in assay [6] it was -8.35%.
On to `CC(C)OP(=O)(OC(C)C)C(=O)Nc1cc(Cl)ccc1Cl`, for which the growth inhibition was -23.5% in assay [1]; 14.6% in assay [2]; -6.35% in assay [3]; -31% in assay [4]; 15% in assay [5]; -0.15% in assay [6].
As to `OC(COc1cccc2ccccc12)CN(CCCl)CCCl` (stereo not drawn), the growth inhibition in assay [1] is 6.85%; in assay [2], -12.5%; in assay [3] it was -5.6%; in assay [4] it was 4.05%; in assay [5], 8.55%; in assay [6] it was -30.1%.
`C[C@]12CCC(=O)N[C@@H]1CC[C@@H]1[C@@H]2CC[C@]2(C)[C@@H](OC(=O)COc3ccc(N(CCCl)CCCl)cc3)CC[C@@H]12`: the growth inhibition in assay [1] is 0.45%; in assay [2] it was 4.7%; in assay [3], 0.15%; in assay [4], 11.8%; in assay [5] it was 5.75%; in assay [6] it was -12.8%.
On to `COC(=O)C1=C(C)N2CCCOC2(C)C(C(=O)OC)C1c1cccc(Cl)c1` (stereo not drawn), for which the growth inhibition is 61.4% in assay [1]; 16.6% in assay [2]; 40.5% in assay [3]; 29.1% in assay [4]; 44.4% in assay [5]; 61.5% in assay [6].
Consider `COc1ccc2c(c1)CC(CN1CCC3(CC1)C(=O)NCN3c1ccccc1)O2` (stereo not drawn), for which the growth inhibition in assay [1] was 76.7% (active); in assay [2] it was 57%; in assay [3], 86.4% (active); in assay [4], 79% (active); in assay [5] it was 55.5%; in assay [6], 78.5% (active).
For the compound `CCCCCC[C@@H](O)[C@@H]1C2=C(C[C@H]([C@H](O)[C@@H]3CC=CC(=O)O3)CC3=C(C(=O)OC3=O)[C@@H]1O)C(=O)OC2=O`, the growth inhibition in assay [1] is 20.6%; in assay [2] it was 2.75%; in assay [3], 26.7%; in assay [4], 9.5%; in assay [5], 16.7%; in assay [6] it was 19.6%.
Take `CN(Cc1ccccc1)CC(O)c1ccccc1Cl` (stereo not drawn): the growth inhibition in assay [1] is -0.75%; in assay [2], -2.7%; in assay [3], 21.4%; in assay [4] it was -28.2%; in assay [5], 13.3%; in assay [6] it was 25.1%.
For the compound `Cc1nnnn1C`, the growth inhibition in assay [1] was -13.2%; in assay [2], -11.6%; in assay [3], -18.9%; in assay [4] it was -10.9%; in assay [5], -19.1%; in assay [6], -13.9%.
As for `C[N+](C)(C)CCP(=O)([O-])O`, the growth inhibition in assay [1] is -3.3%; in assay [2], 0%; in assay [3] it was 1.55%; in assay [4], -13.1%; in assay [5], -3.1%; in assay [6], 5.45%.
In the case of `O=P(Nc1ccc(Cl)cc1)(Oc1ccccc1)N(CCCl)CCCl` (stereo not drawn), the growth inhibition in assay [1] was 3.75%; in assay [2], -1.55%; in assay [3] it was -6.75%; in assay [4], -9.4%; in assay [5], -7.95%; in assay [6], 0.9%.
As for `CS(=O)(=O)OCCN(CCCl)c1cc(C(N)=O)c([N+](=O)[O-])cc1[N+](=O)[O-]`, the growth inhibition in assay [1] is -6.8%; in assay [2] it was -5.5%; in assay [3] it was 5.45%; in assay [4] it was -16.4%; in assay [5], -11.4%; in assay [6], -1.65%.
Regarding `CC(=O)Oc1cccc2c1C(=O)C(C(=O)C=O)C1C(C=O)OC(C)(C)OC21C` (stereo not drawn), the growth inhibition in assay [1] is 29.6%; in assay [2], 0.1%; in assay [3], 33.6%; in assay [4], 14.8%; in assay [5], 16.8%; in assay [6], 12.1%.
In the case of `c1ccc2cc(C3NCCc4[nH]cnc43)ccc2c1` (stereo not drawn), the growth inhibition in assay [1] was 4.65%; in assay [2] it was -7.6%; in assay [3] it was -6.7%; in assay [4], 2.85%; in assay [5], -7.7%; in assay [6], 29.8%.
As for `C[C@]12Cc3sc(N)nc3C[C@@H]1CC[C@@H]1[C@@H]2CC[C@@]2(C)[C@H]1CC[C@]2(C)O`, the growth inhibition in assay [1] was -21.5%; in assay [2], -18.4%; in assay [3] it was 11%; in assay [4] it was -32%; in assay [5], 25.6%; in assay [6], -4.95%.
With `CC[C@]12C=CCN3CC[C@@]4(c5ccc(OC)cc5N(C)[C@H]4[C@@](O)(C(=O)OC)[C@@H]1OC(C)=O)[C@@H]32`, the growth inhibition in assay [1] is 30.7%; in assay [2] it was -6.5%; in assay [3], 18.3%; in assay [4] it was 19.8%; in assay [5] it was 20.9%; in assay [6], 8.35%.
As for `COc1ccc(NC(=O)/C(=N/NC(N)=S)C2C(=O)NC(=S)NC2=O)c(OC)c1`, the growth inhibition in assay [1] was -17.4%; in assay [2], -4%; in assay [3], -4.55%; in assay [4], -21.9%; in assay [5], -8.9%; in assay [6] it was -25%.
In the case of `Cn1cnc([N+](=O)[O-])c1C(=O)O`, the growth inhibition in assay [1] is 7.9%; in assay [2], 25.1%; in assay [3], 20.4%; in assay [4] it was -13.2%; in assay [5] it was -17.9%; in assay [6] it was 6.55%.
For the compound `O=C([O-])c1ccccc1Nc1ccccn1.O=C([O-])c1ccccc1Nc1ccccn1.[Ni+2]`, the growth inhibition in assay [1] was -15%; in assay [2] it was -12.4%; in assay [3], -15.6%; in assay [4], 8.15%; in assay [5], -16.8%; in assay [6], -9.85%.
Turning to `COc1cccc(OC)c1CCN`, the growth inhibition in assay [1] is -27.9%; in assay [2], -5.3%; in assay [3], -11.4%; in assay [4], -1.1%; in assay [5], -24.8%; in assay [6], -36%.
On to `CC12CCC3C(CCC4=CC(=O)CCC43C=O)C1CCC2Oc1ccccc1` (stereo not drawn), for which the growth inhibition in assay [1] is 20.7%; in assay [2], -9.7%; in assay [3] it was 25%; in assay [4], 23.6%; in assay [5] it was 12.4%; in assay [6], 25.6%.
In the case of `O=C(CN1CCOCC1)c1ccc2ccccc2c1`, the growth inhibition is 10.1% in assay [1]; 2.05% in assay [2]; 8.4% in assay [3]; -14.4% in assay [4]; 17% in assay [5]; 9.85% in assay [6].
